Gli-Sufu block – Gli-Sufu pathway antagonists, primary screen, luciferase luminescence, Sufu-KO-LIGHT cells, uHTS. Sufu-KO-LIGHT fibroblasts, Gli luciferase reporter luminescence. 0.74% of 340,000 active. inhibition, % at 5 µM;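 active = inhibition above about 55%, limit read from the data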
Shn3 inh set2 – reduction of Shn3 3'UTR firefly luciferase signal, primary screen, Schnurri-3 inhibitor project, cell-based, Clone20 osteoblasts, set 2 | inhibition, % at 12.5 µM | Clone20 osteoblast Shn3 3'UTR firefly luciferase, 24 h | 0.52% of 360,000 active;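 active = mean inhibition of at least 75% with every replicate also reaching 75%; inconclusive = mean inhibition at least 75% but some replicate below; inactive = mean inhibition below 75%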
CSC inhib – cancer stem cell viability inhibitors, primary screen, luminescence. cancer stem cell-like cells viability. inhibition, % at 7.5 µM. 1.1% of 300,000 active; in the data active = inhibition above about 75%; inconclusive = no clear call, values can overlap the other calls; tested in HMLE shEcad cells
Beta cell apopt – inhibitors of cytokine-induced beta cell apoptosis, primary screen, luminescence. 0.8% of 300,000 active. protection from apoptosis, % (concentration not given with the values). INS-1E cytokine-induced death, ATP luminescence, 48 h; percent of positive-control rescue, neutral wells zero;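 active = Every replicate reaches about 75%, or at least half do and their mean reaches it too, limit read from the data; inconclusive = At least half of replicates reach the limit but their mean does not; inactive = Under half of replicates reach the limit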;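 also: higher means more ATP so stronger rescue from cytokine killing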
PAX8 inh HTS – inhibitors of PAX8-driven TPO luciferase reporter, primary screen, RMG-I cells, single concentration; inhibition, % at 12.6 µM; AID 652154, 2013; SteadyGlo, 24 h; 1.2% of 360,000 active;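 active = mean replicate inhibition at least 60% with every replicate also reaching 60%; inconclusive = only one of the two criteria is met; inactive = mean below 60% and not all replicates reaching 60%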;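 also: luciferase light reporting Pax8 driven TPO promoter activity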
Mdm2 MdmX PPI – inhibitors of human Mdm2-MdmX association, primary screen, cell-based, luminescence, split luciferase, SaOS-2, uHTS. SaOS-2 split-luciferase Mdm2/MdmX complementation. inhibition, % at 8 µM. 3% of 330,000 active;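 active = inhibition of at least 50% at 8 µM in the primary screen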
Target sequence (O15151 whole entry, looked up): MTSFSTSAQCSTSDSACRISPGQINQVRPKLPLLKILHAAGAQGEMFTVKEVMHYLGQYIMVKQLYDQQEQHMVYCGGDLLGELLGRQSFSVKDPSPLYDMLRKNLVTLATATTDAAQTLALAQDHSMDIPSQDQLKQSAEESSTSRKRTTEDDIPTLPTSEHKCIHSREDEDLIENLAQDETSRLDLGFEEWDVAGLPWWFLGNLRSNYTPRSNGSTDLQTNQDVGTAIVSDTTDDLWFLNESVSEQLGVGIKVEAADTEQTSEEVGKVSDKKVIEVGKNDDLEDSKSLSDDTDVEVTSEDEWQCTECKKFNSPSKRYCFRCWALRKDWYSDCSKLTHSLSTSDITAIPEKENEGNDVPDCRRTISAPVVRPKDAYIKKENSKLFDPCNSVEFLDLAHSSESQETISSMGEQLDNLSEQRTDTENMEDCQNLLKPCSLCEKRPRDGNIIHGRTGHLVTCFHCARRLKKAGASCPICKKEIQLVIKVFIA
Target sequence (Q00987 whole entry, looked up): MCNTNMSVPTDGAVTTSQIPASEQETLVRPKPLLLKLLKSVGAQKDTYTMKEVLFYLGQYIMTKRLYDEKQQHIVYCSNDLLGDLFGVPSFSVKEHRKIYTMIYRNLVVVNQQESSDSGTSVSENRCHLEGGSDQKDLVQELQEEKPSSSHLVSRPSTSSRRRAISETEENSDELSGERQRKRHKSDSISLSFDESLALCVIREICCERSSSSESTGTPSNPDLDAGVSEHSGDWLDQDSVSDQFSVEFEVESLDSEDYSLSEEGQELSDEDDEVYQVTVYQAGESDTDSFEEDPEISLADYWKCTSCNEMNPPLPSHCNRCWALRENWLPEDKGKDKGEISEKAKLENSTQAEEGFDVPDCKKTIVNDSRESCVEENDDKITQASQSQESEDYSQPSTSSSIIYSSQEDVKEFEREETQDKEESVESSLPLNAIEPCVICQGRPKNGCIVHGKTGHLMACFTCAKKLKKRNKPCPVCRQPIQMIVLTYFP
Mdm2 MdmX conf – Mdm2-MdmX complex disruptors, retested hits, confirmation, luminescence, single concentration; shares compounds with Mdm2 MdmX PPI; Mdm2-MdmX binding, luminescent assay; inhibition, % at 8 µM; 55% of 10,000 active; AID 489028, 2010; in the data active = inhibition above about 40%
Full FLuc ctr – full-length luciferase signal inhibition, confirmation, counter-screen for Mdm2/MdmX interaction inhibitor project, cell-based, single concentration, SaOS-2; AID 504607, 2011; inhibition, % at 8 µM; 77% of 6,200 active; shares compounds with Mdm2 MdmX PPI; SaOS-2 full-length luciferase counterscreen, luminescence;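 active = mean inhibition at 8 µM reaching about 37%, which flags the compound as non-specific, limit read from the data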;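 also: p53-null SaOS-2 cells with luciferase driven by a doxycycline-inducible promoter; compound on cells about two nights before reading with doxycycline added after day one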
Numbers stand for hits; 0 = inactive; ? = inconclusive; - = no result shown; + = active, no number; ! = not confirmed by another sample. Most compounds without a hit are left out; they make up all but 4% or so of the library.

SMILES | Gli-Sufu block | Shn3 inh set2 | CSC inhib | Beta cell apopt | PAX8 inh HTS | Mdm2 MdmX PPI | Mdm2 MdmX conf | others
CC(=O)OC(C)(C)/C=C/C(=O)[C@](C)(O)C1[C@H](O)C[C@@]2(C)C3CC=C4C(C=C(O[C@@H]5O[C@H](CO)[C@@H](O)[C@H](O)[C@H]5O)C(=O)C4(C)C)[C@]3(C)C(=O)C[C@]12C (stereo partly specified) | 0 | 0 | 0 | 0 | 102 | 96 | 0
C[C@@H](c1ccccc1)N1C[C@H]2CCCN2c2cc(Br)ccc2S1(=O)=O | 0 | 0 | - | - | 0 | 54 | 42 | Full FLuc ctr=41
COc1ccc(-c2cc(=O)[nH]c3ccccc23)cc1 | 0 | 0 | - | 0 | 0 | 57.7 | 0
S=C(Nc1ccc(Cl)c(Cl)c1)NC1CCN(Cc2ccccc2)CC1 | 0 | 0 | - | 0 | - | 97 | 52 | Full FLuc ctr=0
CCOc1ccccc1NC(=O)COc1ccc2c(c1)OCO2 | 0 | 0 | - | 0 | 0 | 0 | -
c1ccc2c3c([nH]c2c1)C1(CCCCC1)NCC3 | 0 | 0 | 0 | 0 | - | 0 | -
NS(=O)(=O)c1ccc(CCN2C(=O)/C(=C\c3ccc(Cl)cc3)SC2=S)cc1 | 0 | 0 | 0 | 0 | 112.2 | 95.1 | 96.5 | Full FLuc ctr=46.4
CC1CCCN(C(=S)SCC(=O)c2cc(Br)cc(Br)c2O)C1 (stereo unspecified) | 0 | 0 | 0 | 0 | 0 | 0 | -
Cc1cc(C(=O)OCC(=O)NCc2ccco2)c(C)n1-c1ccc(F)cc1 | 0 | 0 | 0 | 0 | - | 56.2 | 52.1 | Full FLuc ctr=66.3
COc1ccc(NC(=O)N(C)C[C@H]2Oc3ccc(NC(=O)c4ccncc4)cc3C(=O)N([C@@H](C)CO)C[C@@H]2C)cc1 | - | - | - | - | 0 | - | -
CC(C)(C)c1cc(C(c2cccnc2)N2CCN(CCO)CC2)cc(C(C)(C)C)c1O (stereo unspecified) | 0 | 97.4 | 195.5 | 0 | - | 100.3 | 75.7 | Full FLuc ctr=58.4
COCC(=O)N1[C@H](C(=O)N2CCCCC2)[C@@H](CO)[C@@H]2Cn3c(ccc(C4=CCCCC4)c3=O)[C@@H]21 | - | - | - | - | 0 | - | -
Nc1c(Cl)cc(-c2csc(N3CCCC3c3nc4cc(Cl)c(N5CCCCC5)cc4n3CCCO)n2)cc1Cl (stereo unspecified) | 0 | 0 | 0 | 0 | 0 | 85 | 0
CNC[C@@H]1OCCCC[C@H](C)Oc2ccc(NS(=O)(=O)c3ccc(C)cc3)cc2C(=O)N([C@H](C)CO)C[C@H]1C | - | - | - | - | 0 | - | -
COc1ccc(C(=O)c2ccc3oc(-c4ccc(OC)cc4)c(-c4ccc(O)cc4)c3c2)cc1 | 0 | 0 | 104.3 | 0 | 0 | 66.0 | 0
Cc1noc(C)c1S(=O)(=O)Nc1ccc2c(c1)CC(=O)N([C@@H](C)CO)C[C@@H](C)[C@H](CN(C)S(C)(=O)=O)O2 | - | - | - | - | 0 | - | -
O=C(N[C@@H]1C[C@@H]2O[C@H](CO)CC[C@@H]2O[C@@H]1CCc1ccc(C#Cc2ccccc2)cc1)c1ccccn1 | - | - | - | - | 0 | - | -
CCCNC(=O)C[C@@H]1CC[C@@H]2[C@@H](COc3ccc(NC(=O)c4cccc(C(F)(F)F)c4)cc3C(=O)N2C)O1 | - | - | - | - | 0 | - | -
Cc1nn(C(C)C)c(C)c1CN1CCC(C(=O)Nc2cccc(-c3cccc(F)c3)c2)CC1 | 0 | 0 | 0 | 0 | 0 | 78 | 52 | Full FLuc ctr=62
CN1CCC(N(C)S(=O)(=O)c2ccc(NC(=O)c3ccc(S(=O)(=O)N(C)C)cc3)cc2)CC1 | 0 | 0 | 0 | 0 | 0 | 0 | -
C(=N\Nc1ncnc2sc3c(c12)CCC3)/c1cccs1 | - | 0 | 94.3 | 95.8 | - | 58.1 | 50.0 | Full FLuc ctr=0
Cc1noc(C)c1S(=O)(=O)N(C)C[C@@H]1OCCCC[C@@H](C)Oc2ccc(NC(=O)Nc3cccc4ccccc34)cc2C(=O)N([C@@H](C)CO)C[C@H]1C | - | - | - | - | 0 | - | -
CCc1nnc(NC(=O)C(NC(=O)c2ccccc2Cl)C(C)C)s1 (stereo unspecified) | 0 | 0 | 0 | 0 | 0 | 0 | -
CCOC(=O)c1c(NC(=O)Cn2nc(C(=O)O)c3ccccc3c2=O)sc2c1CCC(C)C2 (stereo unspecified) | 0 | 0 | 0 | 0 | 0 | 0 | -
CSc1ncc(Cl)c(C(=O)Nc2ccccc2C)n1 | 0 | 0 | 0 | 0 | 0 | 0 | -
SMILES | Gli-Sufu block | Shn3 inh set2 | CSC inhib | Beta cell apopt | PAX8 inh HTS | Mdm2 MdmX PPI | Mdm2 MdmX conf | others
Cc1c(C(=O)Nc2ccc(S(=O)(=O)N(C)C3CCN(C)CC3)cc2)oc2c(Cl)cccc12 | 0 | 0 | 0 | - | 0 | 88 | 75 | Full FLuc ctr=64
C[C@@H]1CN([C@H](C)CO)C(=O)c2cc(NS(=O)(=O)c3ccccc3)ccc2O[C@@H](C)CCCCO[C@@H]1CN(C)C(=O)Cc1ccccc1 | - | - | - | - | 0 | - | -
O=C(Oc1c(-c2ccccc2Cl)oc2ccccc2c1=O)c1ccc(Cl)cc1 | 0 | 0 | 0 | 0 | 68.0 | 67.3 | 52.7 | Full FLuc ctr=47.5
Cc1cc(NC(=O)c2ccc(C#N)cc2)n(-c2ccccn2)n1 | 0 | 0 | 0 | 0 | 0 | 63.3 | 0
CC(=O)N(CC(C)C)C[C@H]1[C@@H](c2ccc(C3=CCCC3)cc2)[C@@H](CO)N1C(C)=O | - | - | - | - | 0 | - | -
CCOC(=O)c1c(NC(=O)CSc2nnnn2-c2ccccc2)sc2c1CC(C)(C)NC2(C)C | 0 | 0 | 0 | 0 | 0 | 55.3 | 0
CC1CCCN(C(=O)c2cc3c(-c4ccc(Cl)cc4)nn(C)c3s2)C1 (stereo unspecified) | 0 | 0 | 0 | - | 0 | 0 | -
Cc1cc2c(cc1C)-c1c(ssc1=Nc1ccc(S(N)(=O)=O)cc1)C(C)(C)N2 | 0 | 0 | 0 | 0 | 0 | 62.4 | 40.1 | Full FLuc ctr=44.0
COc1ccccc1N1CCN(C(=O)COc2ccc(C)cc2Br)CC1 | 0 | 0 | 0 | 0 | - | 0 | -
CCc1ccc2oc(C(=O)N3CCN(c4ccccc4OC)CC3)cc(=O)c2c1 | 0 | 0 | 0 | 0 | 0 | 59.6 | 49.5 | Full FLuc ctr=40.4
ClCc1nc2ccccc2c2ccccc12 | 0 | 0 | 0 | 0 | 0 | 52 | 0
COC(=O)COc1ccc(/C=N/NC(=O)c2ccc(N(Cc3ccccc3)S(C)(=O)=O)cc2)cc1 | 0 | 0 | 0 | 0 | 61.8 | 61.2 | 0
O=[N+]([O-])c1cc(C(F)(F)F)ccc1-n1nnc2ccccc21 | 0 | 0 | 0 | 0 | 0 | 64 | 0
CC1CNCCN1S(=O)(=O)c1cccc2cnccc12 (stereo unspecified) | 0 | 0 | 0 | 0 | 0 | 54.9! | 0
C[C@H]1CN([C@@H](C)CO)C(=O)c2cc(-c3ccc(C(=O)N(C)C)cc3)cnc2O[C@H]1CN(C)C(=O)c1ccncc1 | - | - | - | - | 0 | - | -
Cc1noc(C)c1S(=O)(=O)Nc1ccc2c(c1)CC(=O)N([C@H](C)CO)C[C@H](C)[C@H](CN(C)S(C)(=O)=O)O2 | - | - | - | - | 0 | - | -
COc1ccc2c3c(n(C)c2c1)[C@H](CO)N(CC1CC1)CC31CN(C(=O)c2ccc3c(c2)OCO3)C1 | - | - | - | - | 0 | - | -
O=C(C[C@H]1CC[C@@H](NC(=O)C2CCOCC2)[C@H](CO)O1)NCc1ccccc1Cl | - | - | - | - | 0 | - | -
COCC(=O)Nc1ccc2c(c1)[C@H]1C[C@H](CC(=O)NCc3cc(F)ccc3F)O[C@@H](CO)[C@H]1O2 | - | - | - | - | 0 | - | -
O=C(C[C@H]1CC[C@@H](NS(=O)(=O)c2ccc(F)cc2)[C@@H](CO)O1)NC1CCCCC1 | - | - | - | - | 0 | - | -
